A selection: hits, their analogues and other compounds. The true share with any hit is near 3%.
pPAFAH inh – inhibitors of human plasma PAF acetylhydrolase (pPAFAH). recombinant pPAFAH, FP-rhodamine probe fluorescence polarization. inhibition, % at 3.39 µM. actives 1.5% (n = 330,000). AID 463082;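 active means inhibition above the mean inhibition across the screen plus 3 SD, cut at about 25% in these data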;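 further: inhibitors block binding of the rhodamine activity-based probe so polarization drops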
PAFAH1B2 inh – blocks human PAF acetylhydrolase 1b catalytic subunit 2; actives 1.2% (n = 340,000); AID 492953; P68402; inhibition, % at 3.39 µM; recombinant PAFAH1B2, FP-rhodamine activity probe, fluorescence polarization;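 active means inhibition above the mean of all tested compounds plus 3 SD, cut at about 24% in these data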
Target sequence (P68402 whole entry, looked up): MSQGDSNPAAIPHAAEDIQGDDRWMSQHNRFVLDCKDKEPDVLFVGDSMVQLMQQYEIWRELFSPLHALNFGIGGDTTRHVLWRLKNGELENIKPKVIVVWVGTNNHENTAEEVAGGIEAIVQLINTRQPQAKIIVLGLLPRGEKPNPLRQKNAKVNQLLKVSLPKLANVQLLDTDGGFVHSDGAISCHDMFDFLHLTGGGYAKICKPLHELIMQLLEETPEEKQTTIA
PAFAH1B3 FP inh – blocks human PAF acetylhydrolase 1B catalytic subunit 3 | Q15102 | recombinant PAFAH1B3, FP-rhodamine probe, fluorescence polarization | inhibition, % at 3.39 µM | actives 0.28% (n = 340,000);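 active means inhibition above the screen-wide average of all tested compounds plus 3 SD, cut at about 25% in these data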
PAFAH2 inh – inhibitors of human PAFAH2. Q99487. recombinant PAFAH2, FP-rhodamine activity probe, fluorescence polarization. actives 0.99% (n = 340,000). inhibition, % at 3.39 µM;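 active means inhibition above the mean over all tested compounds plus 3 SD, cut at about 30% in these data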;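 further: inhibitors block probe labeling of enzyme so polarization drops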
DAGLB inhibitor – diacylglycerol lipase beta (human) inhibition; Q8NCG7; HEK293T DAGLB membrane lysate, EnzChek fluorogenic substrate; inhibition, % at 5.17 µM; actives 0.059% (n = 340,000); AID 504411; in the data active means inhibition above about 34%
ATG4B inh – inhibitors of human ATG4B cysteine protease; Q9Y4P1; ATG4B cleavage of LC3-PLA2, NBD-HPC fluorescence, 1 h; inhibition, % at 8.33 µM; actives 0.51% (n = 340,000); AID 504462; in the data active means inhibition above about 40%
ATG4B conf – confirmation of human ATG4B inhibitors | ATG4B protease fluorescent substrate cleavage assay | actives 92% (n = 320) | inhibition, % at 8.33 µM | shares compounds with ATG4B inh; in the data active means inhibition above about 39%
PLA2 counter – counter-screen for ATG4B inhibitors: human phospholipase A2. shares compounds with ATG4B inh. purified PLA2, NBD-C6-HPC fluorescence, 45 min. inhibition, % at 8.33 µM. actives 66% (n = 1,600); in the data active means inhibition above about 50%
Target sequence (P04054 whole entry, looked up): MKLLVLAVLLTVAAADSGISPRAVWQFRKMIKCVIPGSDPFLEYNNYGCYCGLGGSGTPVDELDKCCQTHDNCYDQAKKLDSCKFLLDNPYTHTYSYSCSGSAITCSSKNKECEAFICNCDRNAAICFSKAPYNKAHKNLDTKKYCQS
Each line names hits and unclear results; the compound was inactive in the other large screens (follow-up assays come after a bar, where shown).

CC(=O)c1ccc(S(=O)(=O)Nc2ccc(N3CCOCC3)cc2)cc1	none
Fc1ccc(NC(=S)Nc2ccc(F)c(Cl)c2)cc1Cl	ATG4B inh 71.7 | PLA2 counter 76.3
S=C(NCCC(c1ccccc1)c1ccccc1)Nc1cccc(Cl)c1	ATG4B inh 45.6 | PLA2 counter 69.7
Cc1ccccc1CSc1nnc(NC(=O)Cc2cccs2)s1	none
Cc1nn(Cc2c(F)c(F)c(F)c(F)c2F)c(C)c1NC(=O)c1ccc(COc2ccc(F)cc2)o1	ATG4B inh 66.8 | PLA2 counter 67.9
COc1ccc(N(CC(=O)NCC2CCCO2)S(=O)(=O)c2ccccc2)cc1OC (stereo not drawn)	none
CCCCn1c2ccccc2c2cc(CC(N)=O)ccc21	ATG4B inh 62 | PLA2 counter 74
CC(C)c1ccccc1OCC(=O)NC1CCCc2ccccc21 (stereo not drawn)	ATG4B inh 48 | ATG4B conf 65 | PLA2 counter inactive
COC(=O)c1cccc(NC(=S)NCc2ccc(F)cc2)c1	ATG4B inh 41.8 | PLA2 counter 50.5
N#C/C(=C\c1coc2ccc(O)cc2c1=O)C(=O)Nc1nc2ccccc2s1	pPAFAH inh 33.1, ATG4B inh 54.5 | PLA2 counter inactive
CCOC1OC(=O)C(Cl)=C1Nc1ccc(C)cc1C (stereo not drawn)	none
O=C1[C@H](Cc2ccccc2)NCC=CC[C@H](c2ccc(Cl)cc2)N1Cc1ccc(Cl)cc1	ATG4B inh 45 (no result: pPAFAH inh) | PLA2 counter 81
Cc1c(C(=O)Nc2ccccc2)csc1-c1ccccc1	none
CC1(C)C(=O)OC(c2cccn2-c2ccc([N+](=O)[O-])cc2)C(C)(C)C1=O (stereo not drawn)	none
COc1ccc(S(=O)(=O)N(Cc2cccs2)C2CCCC2)cc1	ATG4B inh 50 | PLA2 counter 54
CC(=O)Nc1nn(C)c2nc3ccc(C)cc3cc12	none
CCN(CC(=O)NC1CCCC1)S(=O)(=O)c1ccc(Br)cc1	none
CN(CCOc1ccccc1)C(=O)c1ccc(N2CCCC2)c([N+](=O)[O-])c1	none
O=C(OCC(=O)c1ccc[nH]1)c1ccc(Br)cc1	none
c1ccc(C2Nc3cccc4cccc(c34)N2)cc1	none
Cc1ccc(-n2ncc3c(=O)n(CC(=O)N4CCN(C(=O)c5ccco5)CC4)cnc32)cc1	none
Cc1cccc(NC(=O)COC(=O)c2ccccc2-c2nc3ccccc3s2)c1C	ATG4B inh 48.1 | PLA2 counter 51.2
Cc1cc(C)cc(N(CC(=O)Nc2ccccc2-c2ccccc2)S(=O)(=O)c2ccccc2)c1	ATG4B inh 57 | PLA2 counter inactive
Cc1ccc(-c2cc3c(nn2)-c2ccccc2C3=O)cc1	none
C[C@@]12CCC=C[C@H]1[C@H](c1ccccc1Br)N(Cc1ccccc1)C2=O	ATG4B inh 48 | PLA2 counter 79
O=C1CCCCN1CC(=O)N1CCCC(Nc2ccc(F)cc2)C1 (stereo not drawn)	none
O=C(O)c1cc(NN=Nc2cccc([N+](=O)[O-])c2)cc([N+](=O)[O-])c1	pPAFAH inh 27, ATG4B inh 83 | PLA2 counter 87
CCCCCn1c(=S)[nH]c2cc(C(=O)N3CCCC3)ccc2c1=O	none
CCOC(=O)c1ccc(NC(=O)Nc2cc(C)cc(C)n2)cc1	none (no result: PAFAH1B2 inh, PAFAH1B3 FP inh, PAFAH2 inh, DAGLB inhibitor, ATG4B inh)
COc1ccc(C(=O)NCC(=O)NCc2ccncc2)cc1	none
CC1(C)CC(=NOC(=O)c2ccccc2)CC(C)(C)N1	none
O=c1ccc(=O)n(CCc2ccccn2)[nH]1	none (no result: pPAFAH inh)
N#CC1=C(S)N(c2ccccc2)C(c2ccc(-c3ccccc3Cl)o2)NC1=O (stereo not drawn)	ATG4B inh 66 | PLA2 counter 74
Cc1ccc(S(=O)(=O)N(Cc2ccccc2)Cc2ccco2)cc1	ATG4B inh 44 | PLA2 counter 56

Screening results (PubChem)
